For 32 molecules, INHIBITION results are on record in ChEMBL document CHEMBL4513216, “Probing the Open Global Health Chemical Diversity Library for Multistage-Active Starting Points for Next-Generation Antimalarials” (ACS Infect Dis, 2020).

In all, about 69,000 compounds went through this assay and about 8,600 (12%) showed an effect of 50% or more. The list comes from a sample in which strong results are over-represented; it also holds similar structures and randomly drawn compounds.

This assay relates to Plasmodium berghei. The assay is described as follows: Screen against P. berghei liver stage (PbLuc), transformed with Luciferase, at 10uM. Type of assay: functional, HepG2. The note with it: tested at 10 uM.
On to `CC(C)N1CCOCC2(CCCN(C(=O)c3cn(C)cn3)C2)C1` (configuration not stated), for which the INHIBITION is recorded as -27.9%. As to `CC(NCCn1cccn1)c1ccccc1F` (configuration not stated), the INHIBITION is 27.9%. In the case of `CSc1ccc(CN2CCC(CCC(=O)Nc3ccccc3)CC2)cc1`, the INHIBITION was determined as 64.5%. `Nc1cc(C(=O)N2CCCC(C(=O)CCc3ccccc3)C2)ccn1` (configuration not stated): the INHIBITION came out at 49.3%. As to `COc1ccc(F)cc1C(=O)N1C[C@H]2CC(OC)C[C@H]2C1` (some centres not stated), the INHIBITION came to 23.2%. For `N#Cc1ccccc1OCCN1CCn2c(nnc2C2CC2)C1` the value was 39.5%. On to `CC(C)N(CC(=O)Nc1cccc(C#N)c1)C1CC1`, for which the INHIBITION was found to be 54.8%. Turning to `CC1=CC[C@@H]2CN(C(=O)c3ccc(-c4cc[nH]n4)cc3)C[C@@H]2C1`, the INHIBITION is listed as -37.1%.

As for `COCc1cc(CNc2cnn(CC(F)F)c2)ccc1OC`, the INHIBITION was determined as 38.2%.

As for `OCCCNc1cccc(COC2CCCCC2)c1`, the INHIBITION came out at 17.5%. As for `COc1ccc(F)c(CNC2CCCc3nc(N(C)C)ncc32)c1` (configuration not stated), the INHIBITION worked out at 37.6%.

As for `COCc1cn(CC2CCN(Cc3nc(C)c[nH]3)CC2)nn1`, the INHIBITION came to -7.85%.

On to `Cc1ccc(C(=O)NS(=O)(=O)c2cc(Br)ccc2C)c(=O)[nH]1`, for which the INHIBITION came to 25.6%. With `Cc1ncsc1C(=O)N(Cc1ccccn1)C1CC1`, the INHIBITION is on record as -2.95%. For `CC(C)(C)c1nc(NS(=O)(=O)c2ccc(F)cc2)no1` the value was 51.6%; for `CN1CCN(C(=O)c2cc(-c3cccs3)cs2)CC1`, -11.4%. For `Cc1cc(C(=O)NC2(c3cccc(F)c3)CCOCC2)no1` the value was 20.6%; for `COc1ccc(-c2ccnc3nc(N4CCCC4)[nH]c(=O)c23)cc1OC`, 40%. For `O=C(c1ccco1)N1CCO[C@@H]2CN(c3ccccn3)CC[C@@H]2C1`, the INHIBITION was -26.5%. Turning to `Cc1ccccc1OCCC(=O)N(C)Cc1c(C)noc1C`, the INHIBITION is given as 25.5%.

For the molecule `Fc1cccc(CN2C[C@@H]3CN(c4ncccn4)C[C@@H]3C2)c1`, the INHIBITION turned out to be 28.5%. `O=c1c(S(=O)(=O)N2CCCC2)cccn1Cc1c(F)cccc1Cl`: the INHIBITION is 7.92%. Then `O=C1CCC2(CCN(Cc3ccc(F)cc3)CC2)N1Cc1ccccc1`, with 46.6%; and `CCCc1ncc(C(=O)N2CCOc3ncccc32)s1`, with 63.8%. For `C[C@@H]1CN(c2nc(N)nc3c2CCC3)CC[C@@]1(O)C1CCC1` the value was 83.3%. On to `COc1ccccc1CN1CC[C@H]2C[C@@H](C(=O)N3CCCC3)O[C@H]2C1`, for which the INHIBITION was -16.6%. In the case of `Cc1ccccc1-n1ncc(C(C)N)c1C` (configuration not stated), the INHIBITION is on record as 58.4%. Consider `CC(C)CN1C(=O)CC[C@H]2CN(C(=O)Cn3ccc(=O)cc3)CC[C@H]21`, for which the INHIBITION was 33.9%. Then `O=C(C1NCCc2[nH]cnc21)N1CCC2(CC1)CNc1ccccc12` (configuration not stated), with -15.8%; and `CCNC(=O)COc1cc(CC)c2c(C)nn(-c3ccc(C)cc3)c2n1`, with 66.1%; and `CC1CCN(C(=O)c2ccn(COc3ccccc3)n2)CC1`, with -15.5%. As to `CN1CC2(CCCN(CCOCc3ccccc3)C2)OC1=O` (configuration not stated), the INHIBITION is given as 8.08%.
